Source: PubChem (several laboratories)
Shown are actives, neighbours in structure and some others; about 4.1% of the full set was active somewhere.
hgDAF-12 ag: hgDAF-12 agonism, primary luciferase screen; AID 687014; activation, % at 6.8 µM; HEK293 GAL4-hgDAF12 UAS-luciferase reporter, agonist luminescence; normalized to butyrate control; hit rate 1.8% among 370,000;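 active = activation above a cutoff set at the mean of all screened compounds plus 3 SD, cut at about 10% in these data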;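 also: 0% = DMSO wells and 100% = sodium butyrate wells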
DAX1 inh-1: inhibits human nuclear receptor DAX1 | P51843 | HEK293 Gal4-DAX1 luciferase reporter, luminescence | inhibition, % at 6.75 µM | hit rate 0.99% among 340,000 | AID 504766;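 active = inhibition above the mean over all tested compounds plus 3 SD, cut at about 4.2% in these data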;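 also: 0% = DAX1-transfected cells with DMSO and 100% = empty-vector control cells with DMSO; inhibition shows as a rise in luminescence from relieved DAX1 repression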
Target sequence (P51843 207-470 limits assumed): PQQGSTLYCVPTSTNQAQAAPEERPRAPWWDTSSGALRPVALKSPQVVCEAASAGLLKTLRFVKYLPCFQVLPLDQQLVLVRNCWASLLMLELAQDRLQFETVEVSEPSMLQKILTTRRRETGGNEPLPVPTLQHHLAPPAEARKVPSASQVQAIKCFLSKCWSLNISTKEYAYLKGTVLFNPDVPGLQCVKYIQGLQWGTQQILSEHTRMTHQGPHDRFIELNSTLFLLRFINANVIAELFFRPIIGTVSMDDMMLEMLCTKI
PolyA inhibitor: yeast polyadenylation inhibition; S. cerevisiae SKY197-pL101 polyadenylation reporter, beta-gal luminescence; efflux-impaired pdr1/pdr3 knockout yeast; score 100 = 6 SD above DMSO; activity score, % at 12 µM; hit rate 0.02% among 300,000;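 active = lowest replicate activity score at least 50, where 100 means six control SD above control mean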;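 also: yeast exposed to compound for 9 h at 30 °C; higher score means more reporter readthrough which indicates perturbed polyadenylation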
hcDAF12 agonist: H. contortus DAF-12 activation, primary screen; HEK293 hcDAF-12 lit1-tk-luc reporter, luminescence; 0% DMSO, 100% Δ7-dafachronic acid; activation, % at 6.8 µM; hit rate 1.4% among 370,000;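 active = activation above the mean of all tested compounds plus 3 SD, cut at about 5.5% in these data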;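 also: 100% = response to 3 µM Δ7-dafachronic acid high control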
ssDAF-12 act: activates DAF-12 receptor from parasite S. stercoralis; hit rate 1% among 370,000; AID 652126; HEK293 ssDAF-12/GRIP1 lit1-tk-luc reporter, luminescence; % of 3 µM dafachronic acid response; activation, % at 6.8 µM;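 active = activation above the mean over all tested compounds plus 3 SD, cut at about 0.9% in these data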;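 also: 0% = DMSO-only wells and 100% = 3 µM delta7-dafachronic acid wells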
DAX1 inh-2: blocks DAX1 repression of SF-1 activated StAR promoter; HEK293T StAR-luciferase reporter, SF-1/DAX-1 repression relief; inhibition, % at 6.8 µM; hit rate 1.1% among 370,000; AID 652010;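 active = inhibition above the mean over all tested compounds plus 3 SD, cut at about 3.6% in these data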;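 also: 0% = DAX-1 cells with DMSO and 100% = cells lacking DAX-1 with DMSO; higher inhibition means more luminescence from relief of DAX-1 repression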
Active calls of the source: *; nt = no result shown.

SMILES	hgDAF-12 ag	DAX1 inh-1	PolyA inhibitor	hcDAF12 agonist	ssDAF-12 act	DAX1 inh-2
COc1ccc(N(CC(=O)Nc2cc(C)ccc2C)S(=O)(=O)c2ccccc2[N+](=O)[O-])c(OC)c1	2	1	23	1	-1	0
O=C(CCn1nnnc1CN1CCOCC1)N1CCC(c2cccc(Cl)c2)C1 (stereo not given)	2	1	6	0	-1	-2
COc1ccc(-c2cc(=O)oc3cc(OCC(=O)NCc4ccccn4)ccc23)cc1	-1	5.7*	1	4	-1	0
Cc1ccc(OCC(O)CN2C(=O)NC(C)(C)C2=O)cc1C (stereo not given)	11*	-1	-6	0	-1	-1
CCCCN1CC(COCc2ccccc2)Oc2cccc(N3CCCCC3)c2S1(=O)=O (stereo not given)	0	nt	nt	1	-1	1
CCOC(=O)C1CSCCS(=O)(=O)N1Cc1cccc(F)c1 (stereo not given)	-2	nt	nt	-1	-1	1
Cc1csc(NC(=O)c2sccc2C)n1	12*	3	-14	5	0	2
O=C(Nc1ccc(Cl)cc1-c1nc2ccccc2s1)c1ccco1	nt	0	8	nt	nt	nt
CC1(C)Cc2nc3sc(C(=O)NCCCO)c(N)c3cc2CO1	2	6.5*	13	4	0	0
Cc1ccc(S(=O)(=O)SC/C=C/CSS(=O)(=O)c2ccc(C)cc2)cc1	1	5.5*	nt	0	0	0
Nc1ccc(OCc2ccccc2)cc1[N+](=O)[O-]	11*	0	nt	1	-1	-1
O=C(c1cc(COc2c(F)cccc2F)on1)N1C[C@H]2CC[C@H]1C2	11*	1	-4	4	0	4
CC(=O)c1cccc(NC(=O)COc2ccccc2)c1	5	1	1	-2	-1	1
CN=c1scc(-c2ccc(F)cc2)n1/N=C/c1ccc(O)c(O)c1	0	-1	nt	6.3*	-1	1
COc1ccc(/C(C)=N/NC(=O)CN(c2ccc(OC)cc2)S(=O)(=O)c2ccccc2)cc1	-1	4.4*	31	-1	-1	0
Cc1ccc(C(=O)CSc2nc3ccc(C(=O)NCCN4CCCCC4)cc3c(=O)[nH]2)cc1	3	1	8	5.6*	0	0
CCOc1cccc(C(=O)NC2=NCCS2)c1	9	8.1*	-7	4	1	2
O=C(Nc1ccc2c(c1)OCCO2)C(=O)c1c[nH]c2ccccc12	10	-3	-20	5	1	2
COc1ccc(C(=O)Nc2ccc(CN3CCS(=O)(=O)CC3)cc2)cc1	-1	4.4*	-10	0	-2	1
NNC(=O)c1oc2ccccc2c1-n1cccc1	2	0	1	-2	0	0
Cc1cc2sc3ccccc3c(=O)c2c(C)c1O	9	0	18	4	1.1*	2
CCOC(=O)[C@]12CCCCC/C=C\1N(CCc1ccc(Cl)cc1)C(=O)[C@H]2CC(=O)NCc1cccc2ccccc12	1	nt	nt	-1	-1	-1
FC(F)(F)c1ccccc1CN1CCCc2nc(-c3ccccc3)ccc21	0	nt	nt	0	-1	1
NC(=O)NN=C(C1CC1)C1CC1	2	4.9*	nt	0	-1	0
Cc1ccc(OCC(=O)Nc2ccccc2[N+](=O)[O-])c(Br)c1	7	0	-8	0	1.0*	2
SMILES	hgDAF-12 ag	DAX1 inh-1	PolyA inhibitor	hcDAF12 agonist	ssDAF-12 act	DAX1 inh-2
CCCS/C(N)=N/N=C/c1cc(C)ccc1O	11*	3	14	4	1	2
NC(N)=NS(=O)(=O)c1ccc(N/C=C\C(=O)c2ccncc2)cc1	2	6.9*	0	-1	-1	-1
COc1cc(NC(=O)C/C(C)=N/NC(=O)Cc2ccccc2)c(OC)cc1Cl	1	-1	-4	4	-1	-1
C/C(=N\NC(=O)c1c(Cl)cnn1C)c1ccc(NC(=O)c2ccc(Br)o2)cc1	8	0	-14	1	0	6.3*
COc1ccccc1C(=O)NC1CCCCN(Cc2cccc(C(F)(F)F)c2)C1=O (stereo not given)	19*	nt	nt	-3	-2	-1
CN(c1ccccc1)S(=O)(=O)c1ccc(C(=O)NCC(c2ccco2)N2CCCCC2)cc1 (stereo not given)	-2	0	nt	0	-2	1
COc1cccc(CC(=O)OCC(=O)Nc2c(C)nn(-c3ccccc3)c2C)c1	7	7.0*	nt	-1	-1	0
CCCN(CCC)CCN1CCN(C(=O)[C@H](CCc2ccccc2)NC(=O)[C@H]2O[C@@H](n3cnc4c(N)ncnc43)[C@H](O)[C@@H]2O)CC1	-5	nt	nt	-2	-1	-1
C(=N\Nc1ccccc1)/c1ccc(N2CCOCC2)cc1	13*	2	-16	4	1.2*	2
CC(C1CC1)N(Cc1ccccc1)C(=O)NC(=O)c1ccc(F)cc1 (stereo not given)	12*	1	-5	0	-1	3
O=c1[nH]c2ccccc2nc1-c1c[nH]c2ccccc12	3	2	4	6.5*	0	1
CCOC(=O)C1=C(C(=O)OCC)C2N(Cc3ccc(Br)cc3)c3ccccc3[C@@]23C[C@@H](C(=O)OC)N(S(=O)(=O)c2cccs2)C3=N1 (stereo not given in full)	0	nt	nt	-2	-1	-1
Cc1ccc(O)c(NC(=O)c2noc3c2CCCCC3)c1	4	1	-30	0	0	1
CC(=O)Nc1ccc2c(c1)-c1ccc(F)cc1C2	4	0	nt	1	-1	0
COc1ccc(C(=O)CN2C(=O)COc3ccccc32)cc1	1	2	0	-1	-1	0
COc1ccc(Cn2c(NC(=O)c3ccccc3)nc(Cc3ccccc3)c2Cc2ccccc2)c(OC)c1	5	nt	nt	0	-1	1
O=C1NN=COc2ccccc21	2	-1	0	5.7*	0	1
O=C(c1ccc(Cl)c(Cl)c1)N1CCN(c2ccccn2)CC1	2	0	1	-2	-2	0
COC(=O)c1ccc(C=NNC(=O)c2cc(-c3ccc(C)c(C)c3)n[nH]2)cc1	-2	nt	nt	0	-2	1
CCOC(=O)CSc1nc2cc3c(cc2cc1C)OCO3	-3	0	-18	0	0	0
Cc1ccc(-c2cc(-c3nnc(SCC(=O)Nc4ccc(OCc5ccccc5)cc4)n3N)[nH]n2)cc1	4	nt	nt	-1	-1	-2
CCCNC(=O)C1(C)CCCN(Cc2ccccc2C#N)C1 (stereo not given)	0	nt	nt	-2	-2	0
O=C(Nc1nc2ncccn2c1-c1ccc(F)cc1)c1ccccc1	-2	nt	nt	0	-1	0
O=C(Cc1c(F)cccc1Cl)NCc1cccnc1	3	1	9	5.6*	0	0
